# BAZ2B inh – qHTS Assay for Inhibitors of BAZ2B | Bromodomain adjacent to zinc finger domain protein 2B (Homo sapiens), Q9UIF8 | AlphaScreen BAZ2B-H3K14Ac peptide displacement | Potency, µM (highest dose often 114 µM), for the others: at the top dose activity change, negative = inhibition, actives largely listed as inhibitors | 360,000 compounds, 4.4% hits | AID 504333, 2011; further: on the % scale 0 is the no-effect control and ±100 the full control effect; nearly all actives have a fitted effect of over 60% in size
#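 AlphaScreen displacement: compounds (up to 110uM) incubated 30 min at room temperature with a preformed 50 nM BAZ2B/50 nM biotinylated H3K14Ac peptide complex in PBS pH 7.4 with Tween-20. Donor and acceptor beads at 10 ug/mL final added, 20 min light-protected before reading.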
# G9a inh – qHTS Assay for Inhibitors of Histone Lysine Methyltransferase G9a; Histone-lysine N-methyltransferase EHMT2 (Homo sapiens), Q96KQ7; G9a H3K9 monomethylation, AlphaScreen, 2 h; Potency, µM (doses to about 102 µM), for the others: at the top dose activity, negative = inhibition, usual class: inhibitors; 350,000 compounds, 8.8% hits; further: on the % scale 0 is the no-effect control and ±100 the full control effect; nearly all actives have a fitted effect of over 75% in size
#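 Step 1: enzyme (final 20 nM) with compound, 15 min RT. Step 2: substrate peptide 500 nM and SAM 20 uM, 2 h RT. Step 3: anti-H3K9me1 antibody and AlphaScreen beads, 10 min, then plate read.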
# L3MBTL1 inh – qHTS Assay for the Inhibitors of L3MBTL1. Lethal(3)malignant brain tumor-like protein 1 (Homo sapiens), Q9Y468. AlphaScreen L3MBTL1–H3K9me1 peptide binding. Potency, µM (series often up to 57.1 µM), for inactives: top-dose activity, negative = inhibition, usual class: inhibitors. 230,000 compounds, 0.66% hits; further: on the % scale 0 is the no-effect control and ±100 the full control effect; nearly all actives have a fitted effect of over 60% in size
#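 First, the protein-peptide complex forms for 30 min at room temperature (L3MBTL1 50 nM, biotinylated H3K9me1 peptide 75 nM). Next, compounds are pin-transferred and incubated 30 min. Finally, AlphaScreen beads are added and read after 30 min.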
# JMJD2A Tudor inh – qHTS Assay for Inhibitors of JMJD2A-Tudor Domain. Lysine-specific demethylase 4A (Homo sapiens), O75164. AlphaScreen JMJD2A-Tudor / H3K4me3 peptide binding. Potency, µM (top dose mostly 114 µM), without a hit: at the top dose activity change, negative = inhibition, hits mostly inhibitors. 390,000 compounds, 4.4% hits; further: on the % scale 0 is the no-effect control and ±100 the full control effect; nearly all actives have a fitted effect of over 50% in size
# Target sequence (O75164 whole entry, looked up, the tested form may be a part): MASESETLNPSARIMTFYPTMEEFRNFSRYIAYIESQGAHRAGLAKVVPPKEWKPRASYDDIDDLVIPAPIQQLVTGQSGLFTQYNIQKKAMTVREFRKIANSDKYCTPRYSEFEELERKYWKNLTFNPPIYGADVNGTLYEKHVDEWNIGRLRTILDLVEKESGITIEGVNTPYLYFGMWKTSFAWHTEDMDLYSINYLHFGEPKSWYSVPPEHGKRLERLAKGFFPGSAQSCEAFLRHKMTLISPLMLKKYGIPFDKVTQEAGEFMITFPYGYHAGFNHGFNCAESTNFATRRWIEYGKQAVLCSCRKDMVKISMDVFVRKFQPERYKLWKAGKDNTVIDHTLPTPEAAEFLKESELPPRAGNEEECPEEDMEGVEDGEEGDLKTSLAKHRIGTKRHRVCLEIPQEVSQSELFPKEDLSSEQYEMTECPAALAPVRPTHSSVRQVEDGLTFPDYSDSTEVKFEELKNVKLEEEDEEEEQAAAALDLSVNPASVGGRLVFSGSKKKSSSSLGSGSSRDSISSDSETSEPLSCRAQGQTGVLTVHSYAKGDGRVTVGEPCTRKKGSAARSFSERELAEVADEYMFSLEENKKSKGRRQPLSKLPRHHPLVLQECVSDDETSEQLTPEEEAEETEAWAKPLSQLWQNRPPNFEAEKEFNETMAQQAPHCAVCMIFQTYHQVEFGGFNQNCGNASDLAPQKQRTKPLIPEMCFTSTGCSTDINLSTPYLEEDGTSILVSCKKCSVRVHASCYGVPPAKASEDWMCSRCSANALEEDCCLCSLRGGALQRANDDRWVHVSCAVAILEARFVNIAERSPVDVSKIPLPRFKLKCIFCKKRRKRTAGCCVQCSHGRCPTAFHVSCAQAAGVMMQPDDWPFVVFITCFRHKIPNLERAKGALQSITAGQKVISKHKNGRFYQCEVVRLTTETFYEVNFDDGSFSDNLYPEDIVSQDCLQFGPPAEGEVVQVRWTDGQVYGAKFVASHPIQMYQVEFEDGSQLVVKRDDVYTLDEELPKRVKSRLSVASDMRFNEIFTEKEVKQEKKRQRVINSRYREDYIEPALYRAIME
# HP1b chromo inh – HTS for Inhibitors of HP1-beta Chromodomain Interactions with Methylated Histone Tails | Chromobox protein homolog 1 (Homo sapiens), P83916 | AlphaScreen HP1-beta / biotin-H3K9me3 peptide binding | Potency, µM (series often up to 114 µM), inactives show at the highest dose activity change, negative = inhibition, actives largely listed as inhibitors | 390,000 compounds, 0.56% hits | AID 540317, 2011; further: nearly all actives have a fitted effect of over 70% in size
#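 AlphaScreen: HP1-beta (50 nM) preformed 30 min with biotin-H3(1-18)K9me3 peptide (50 nM) in PBS pH 7.4, 0.01% Tween-20. Compound added for 30 min at RT, then streptavidin donor/nickel chelate acceptor beads (10 ug/mL) for 30 min.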
# An asterisk follows results filed as active; ? = inconclusive; . = not tested or not shown; [ ] = remark or other dose. An excerpt weighted towards active compounds, which were near 11% of everything screened. The call rests on the fitted dose curve; in most records, active means well fitted inhibition curve with a large enough effect; inconclusive means small, poorly fitted or top-dose-only effect; inactive means no such curve, though single readings can be large or run the other way. Potency means the concentration at half of the fitted maximal effect.
SMILES,BAZ2B inh,G9a inh,L3MBTL1 inh,JMJD2A Tudor inh,HP1b chromo inh
O=C1S/C(=C/c2ccc(N3CCOCC3)o2)C(=O)N1Cc1ccc(F)cc1,-33%,7.9µM*,-3%,89µM*,19%
COc1ccc(/C=N/n2c(-c3n[nH]c4c3CCC4)n[nH]c2=S)cc1OC,-30%,?,-16%,1.4µM*,-16%
Cc1ccccc1N1C(=O)c2ccccc2C1O (stereo not given),-9%,10%,.,-3%,24%
Cc1ccc(-c2cc3c(N4CCN(c5cc(C)ccc5C)CC4)nccn3n2)cc1,?,?,.,-25%,-17%
CCn1c(C(=O)N2CCC(C(=O)N3CCN(c4cc(C)ccc4C)CC3)CC2)cc2sccc21,22µM*,?,.,22µM*,?
COc1ccc(C(=O)Nc2ccc(NC(=O)Cc3ccccc3)cn2)cc1,14%,11µM*,.,-10%,32%
COc1cccc(OCC(=O)NC2CC(=O)N(c3cccc(OC)c3)C2)c1 (stereo not given),1%,-16%[59 µM],.,-6%,44%
O=c1c2cc(NC(=S)NCc3ccccn3)ccc2nc2n1CCCCC2,?,40µM*,-13%,-35%,20%
COc1cc(-c2nc(-c3cccc(Cl)c3)c(-c3ccccc3)[nH]2)cc(OC)c1OC,-5%,3%[59 µM],.,-8%,50%
S=C(c1ccc(-c2cccc(Cl)c2)o1)N1CCCCC1,32µM*,11µM*,.,28µM*,?
CCCN1CCc2c(sc(NC(=O)CCS(=O)(=O)c3ccccc3)c2C(=O)OC)C1,-19%,40µM*,.,-15%,25%
COC(=O)[C@]1(C)N[C@H](CN(C)C(C)=O)[C@@H]2C(=O)N(C)C(=O)[C@@H]21,.,.,1%,-22%,17%
COc1ccc(N2CCN(CCNC(=O)c3ccc4nc5ccccc5c(=O)n4c3)CC2)cc1,-15%,7%,.,-4%,29%
O=C(/C=C/c1ccc(-c2ccccc2)o1)c1ccccc1,35µM*,?,-21%,-4%,?
COc1cccc(NC(=S)Nc2ccc(F)cc2)c1,-9%,13%,0%,-16%,40%
CCCCNCCOc1ccccc1-c1ccccc1,?,?,10%,3.5µM*,?
Cc1cccc(-c2ncc(CN3CCN(CC(C)C)C(CCO)C3)cn2)c1 (stereo not given),-19%,-4%[59 µM],4%,18µM*,11%
c1ccc(Nc2c(-c3ccco3)nc3ccccn23)cc1,50µM*,?,-4%,-34%,-19%
CCOc1cc(N2CCOCC2)c(OCC)cc1NC(=O)CCC1CCCC1,-34%,-4%[59 µM],-16%,-24%,4%
COc1ccc(/C=C2\SC(=O)N(CCC(=O)Nc3ccc(S(=O)(=O)Nc4nccs4)cc3)C2=O)cc1,-9%,-4%[59 µM],-2%,3%,27%
Cc1cc(C)c(NC(=O)c2c(C)oc3c2C2=NCCN2C=N3)c(C)c1,-10%,-14%[59 µM],.,-25%,21%
CCC1CN(C(=O)N2CCC(C(=O)NCCN(C)C)CC2)c2ccccc2O1 (stereo not given),-2%,-4%[59 µM],.,-22%,-3%
N#Cc1nc(-c2cccs2)oc1NCc1ccc2c(c1)OCO2,?,45µM*,-6%,18%[11.4 µM],?
CC1CCCN(S(=O)(=O)c2ccc(NC(=O)CN3C(=O)NC(C)(c4ccccc4)C3=O)cc2)C1 (stereo not given),-9%,56µM*,-5%,-30%,-5%
CN1CCN(C(=O)C2CCCN(S(=O)(=O)c3ccc(F)cc3)C2)CC1 (stereo not given),32µM*,14µM*,.,5.6µM*,?
SMILES,BAZ2B inh,G9a inh,L3MBTL1 inh,JMJD2A Tudor inh,HP1b chromo inh
COc1ccc(S(=O)(=O)NCCc2csc(-c3cccc(F)c3)n2)cc1OC,2%,21%[59 µM],.,-23%,23%[57 µM]
CCN(CC)Cc1c(C(=O)N/N=C/c2ccccn2)nnn1-c1nonc1N,11µM*,?,.,?,41%
C[C@H](Cc1ccccc1)Nc1ncnc2c1ncn2[C@@H]1O[C@H](CO)[C@H](O)[C@H]1O,.,10%,.,.,.
CCN(CC)S(=O)(=O)c1nnc(NC(=O)COc2ccc(Cl)cc2)s1,-14%,-44%[59 µM],.,-21%,30%
S=c1[nH]nc(-c2ccco2)n1/N=C/c1c(Cl)cccc1Cl,0%,0.4µM*,.,?,51%
Cc1cccc(NC(=O)c2sc3nc(-c4cc5ccc(O)cc5oc4=O)[nH]c(=O)c3c2C)c1,10%,5%[59 µM],.,19%,46%
Cn1cnnc1SCC(=O)c1c[nH]c2ccccc12,-3%,13%,3%,-17%,16%
Cc1cc(NC(=O)CN2C(=O)NC(c3ccccc3)(c3ccc(C)c(C)c3)C2=O)no1 (stereo not given),0%,18µM*,8%,?,9%
COc1ccc(OCC(=O)Nc2c(C(=O)N(CCN(C)C)Cc3ccco3)oc3ccccc23)cc1,71µM*,15%[59 µM],.,?,?
O=C(NCCNC1CCC(c2ccccc2)CC1)c1ccc(F)cc1 (stereo not given),25µM*,?,-2%,5.6µM*,?
N#Cc1nc(-c2ccc(F)cc2)oc1N1CCCC1,-32%,?,-7%,-12%[11.4 µM],?
CCOC(=O)c1c(NC(=O)c2ccc(OC)c(OC)c2)sc2c1CCCCC2,2%,8.9µM*,.,-15%,-4%
O=C(/C=C/c1ccccc1)C1=C(O)C(=O)N(CCO)C1c1ccccc1[N+](=O)[O-] (stereo not given),-31%,45µM*,-2%,?,-5%[57 µM]
O=C(Nc1ccccc1Cl)Nc1cccnc1Cl,-20%,21%[59 µM],.,-14%,20%
CCn1ccnc1C(O)c1ccc(N(C)C)cc1 (stereo not given),?,32µM*,0%,?,-5%
CCCCN(CCCC)CCNC(=O)Cn1nc(CC)n2c(cc3sc(C)cc32)c1=O,-5%,-10%[59 µM],.,-18%,17%
O=C(NNc1ccccc1)c1ccc(Cl)c(Cl)c1,.,.,.,-7%,39%
O=C(O)CCc1ccc(-c2ccc(Cl)cc2)o1,-36%,4µM*,.,?,-23%
CCOC(=O)CC1(C)NC(C(=O)O)C(C)(C)S1 (stereo not given),.,.,.,5µM*,-13%
CN1CCC(N(C)CC(=O)Nc2ccccc2N2CCOCC2)CC1,56µM*,?,.,8.9µM*,?
